Laboratory results as given in PubChem BioAssay (NCI).
The panel holds about 83,000 compounds, 20% with a hit somewhere; the sample as a whole holds those more often.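 A percent growth of 40 corresponds to 60% growth inhibition; 0 means no net growth; -100 means all cells died. Active threshold: below 10.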 The source made the active and inactive calls.

Legend:
Assay in all cases: NCI-60 one-dose screen, 48 h (100 = growth as untreated, 0 = no growth, -100 = all killed)
Details in all cases: 10 µM
SR leukemia = tested on: SR leukemia
RPMI-8226 leukemia = tested on: RPMI-8226 leukemia
OVCAR-8 ovarian = tested on: OVCAR-8 ovarian
OVCAR-5 ovarian = tested on: OVCAR-5 ovarian
OVCAR-4 ovarian = tested on: OVCAR-4 ovarian
SK-OV-3 ovarian = tested on: SK-OV-3 ovarian
IGROV1 ovarian = tested on: IGROV1 ovarian
OVCAR-3 ovarian = tested on: OVCAR-3 ovarian
HS 578T breast = tested on: HS 578T breast
NCI/ADR-RES ovarian = tested on: NCI/ADR-RES ovarian
T-47D breast = tested on: T-47D breast
BT-549 breast = tested on: BT-549 breast
MDA-MB-435 melanoma = tested on: MDA-MB-435 melanoma
SW-620 colon = tested on: SW-620 colon
MCF7 breast = tested on: MCF7 breast
HCT-116 colon = tested on: HCT-116 colon
HCC-2998 colon = tested on: HCC-2998 colon
KM12 colon = tested on: KM12 colon

Measured: growth

Cc1ccc(-n2nnc3c(sc4ccccc43)c2=O)cc1
active: OVCAR-4 ovarian -23.6% | SK-OV-3 ovarian 9.88% | HCT-116 colon 3.11%
inactive: SR leukemia 75.1% | RPMI-8226 leukemia 46.1% | OVCAR-8 ovarian 50% | OVCAR-5 ovarian 90.3% | IGROV1 ovarian 23.5% | OVCAR-3 ovarian 37.1% | HS 578T breast 23% | NCI/ADR-RES ovarian 53.7% | T-47D breast 64.2% | BT-549 breast 81.4% | MDA-MB-435 melanoma 59% | SW-620 colon 58.6% | MCF7 breast 81.2% | HCC-2998 colon 70.8% | KM12 colon 25.3%

O=[N+]([O-])C1CC2C=CC1C2 (configuration not stated)
inactive: SR leukemia 92.4% | RPMI-8226 leukemia 111% | OVCAR-8 ovarian 102% | OVCAR-5 ovarian 104% | OVCAR-4 ovarian 99.7% | SK-OV-3 ovarian 102% | IGROV1 ovarian 103% | OVCAR-3 ovarian 91.6% | HS 578T breast 97.9% | NCI/ADR-RES ovarian 95.6% | T-47D breast 93% | BT-549 breast 97.3% | MDA-MB-435 melanoma 92.7% | SW-620 colon 103% | MCF7 breast 92.1% | HCT-116 colon 107% | HCC-2998 colon 102% | KM12 colon 104%

Oc1ccc(Cn2cc3c(c2-c2ccccc2)CCc2cnoc2-3)cc1
inactive: SR leukemia 76.8% | RPMI-8226 leukemia 82.1% | OVCAR-8 ovarian 100% | OVCAR-5 ovarian 105% | OVCAR-4 ovarian 95.8% | SK-OV-3 ovarian 94.4% | IGROV1 ovarian 120% | OVCAR-3 ovarian 107% | HS 578T breast 106% | NCI/ADR-RES ovarian 86.2% | T-47D breast 78.4% | BT-549 breast 101% | MDA-MB-435 melanoma 72.7% | SW-620 colon 98% | MCF7 breast 105% | HCT-116 colon 92.7% | HCC-2998 colon 102% | KM12 colon 91.5%

COc1ccccc1S(=O)(=O)Nc1ccc2c(c1)CN(C)C(=O)N2
active: RPMI-8226 leukemia 4.25%
inactive: SR leukemia 36% | OVCAR-8 ovarian 56.2% | OVCAR-5 ovarian 74.5% | OVCAR-4 ovarian 43.1% | SK-OV-3 ovarian 49.1% | IGROV1 ovarian 24% | OVCAR-3 ovarian 32.2% | HS 578T breast 33.7% | NCI/ADR-RES ovarian 68.9% | T-47D breast 31.4% | BT-549 breast 101% | MDA-MB-435 melanoma 34.2% | SW-620 colon 59.4% | MCF7 breast 21.5% | HCT-116 colon 49.7% | HCC-2998 colon 64.4% | KM12 colon 45%

CCCCC(CC#N)(CCC)CCC
inactive: SR leukemia 93.6% | RPMI-8226 leukemia 100% | OVCAR-8 ovarian 104% | OVCAR-5 ovarian 104% | OVCAR-4 ovarian 93.2% | SK-OV-3 ovarian 94.8% | IGROV1 ovarian 102% | OVCAR-3 ovarian 106% | HS 578T breast 113% | NCI/ADR-RES ovarian 97.7% | T-47D breast 100% | BT-549 breast 98.5% | MDA-MB-435 melanoma 99.4% | SW-620 colon 108% | MCF7 breast 98.4% | HCT-116 colon 106% | HCC-2998 colon 96.3% | KM12 colon 107%

NC1CCC(Nc2nc(NCc3ccc(-c4cccs4)nc3)c3ncn(C4CCCC4)c3n2)CC1 (configuration not stated)
active: SR leukemia -33.2% | RPMI-8226 leukemia -20.5% | OVCAR-4 ovarian 5.74% | SK-OV-3 ovarian 4.04% | IGROV1 ovarian 8.26% | OVCAR-3 ovarian 2.56% | HS 578T breast 6.97% | T-47D breast -22.9% | BT-549 breast -27.4% | MDA-MB-435 melanoma -53.2% | SW-620 colon 6.7% | MCF7 breast -34% | HCT-116 colon 0.721% | HCC-2998 colon -43.1% | KM12 colon 5.58%
inactive: OVCAR-8 ovarian 12.2% | OVCAR-5 ovarian 22.6% | NCI/ADR-RES ovarian 38.1%

COc1cccc(-c2nnc(COc3ccc(-c4nc5ccccc5[nH]4)cc3OC)o2)c1
inactive: RPMI-8226 leukemia 51% | OVCAR-8 ovarian 67.3% | OVCAR-5 ovarian 119% | OVCAR-4 ovarian 103% | SK-OV-3 ovarian 107% | IGROV1 ovarian 101% | OVCAR-3 ovarian 102% | HS 578T breast 102% | NCI/ADR-RES ovarian 89% | T-47D breast 73.6% | BT-549 breast 81.7% | MDA-MB-435 melanoma 94.9% | SW-620 colon 110% | MCF7 breast 73.6% | HCT-116 colon 73% | HCC-2998 colon 105% | KM12 colon 98%
active: SR leukemia 7.26%

CCCCCCCCCCCCCCCC(=O)N1CCN(C)CC1
inactive: RPMI-8226 leukemia 71% | OVCAR-8 ovarian 86.3% | OVCAR-5 ovarian 86.3% | OVCAR-4 ovarian 87.6% | SK-OV-3 ovarian 84.9% | IGROV1 ovarian 52.3% | OVCAR-3 ovarian 86.8% | HS 578T breast 90.1% | NCI/ADR-RES ovarian 90.3% | T-47D breast 74.3% | BT-549 breast 83.1% | MDA-MB-435 melanoma 59.8% | SW-620 colon 90% | MCF7 breast 85% | HCT-116 colon 57.3% | HCC-2998 colon 81.8% | KM12 colon 76.2%
active: SR leukemia -3.08%

CC(C)C[C@H](NC(=O)Cn1ccc(Nc2ccccc2)cc1=O)B(O)O
inactive: OVCAR-8 ovarian 54.4% | OVCAR-5 ovarian 33.9% | OVCAR-4 ovarian 47.5% | SK-OV-3 ovarian 51.7% | IGROV1 ovarian 53.4% | HS 578T breast 28.9% | NCI/ADR-RES ovarian 111% | SW-620 colon 15% | MCF7 breast 28.2% | KM12 colon 36.1%
active: SR leukemia 4.14% | RPMI-8226 leukemia 1.74% | OVCAR-3 ovarian -45.4% | T-47D breast -4.25% | BT-549 breast 9.01% | MDA-MB-435 melanoma -85.4% | HCT-116 colon -6.59% | HCC-2998 colon 9.37%
